From PubChem BioAssay
Most compounds without a hit are left out; they make up all but 10% or so of the library.
HPGD block = inhibitors of human 15-hydroxyprostaglandin dehydrogenase (HPGD); purified HPGD, NADH fluorescence kinetic, PGE2 substrate; Potency, µM, most hits filed as inhibitors; 150,000 tested, 4.3% active; AID 894
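20 nM HPGD preincubated 15 min at room temperature with compound in 50 mM Tris-HCl pH 8, 0.01% Tween 20. Started with 1 mM NAD+ and 30 uM prostaglandin E2; NADH fluorescence (360/450 nm) read 5 times over 30-s intervals, last minus first.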
ALDH1A1 inh = blocks purified human ALDH1A1 activity; 220,000 tested, 7.3% active; Potency, µM (highest dose often 75.3 µM), most hits filed as inhibitors; Purified ALDH1A1, NADH fluorescence, propionaldehyde substrate; P00352
ALOX12 inhib = 12-hLO (ALOX12) enzyme inhibition; P18054; purified 12-hLO, xylenol orange hydroperoxide absorbance; Potency, µM (doses to about 57.1 µM), most hits filed as inhibitors; 150,000 tested, 0.12% active; AID 1452; active = well fitted inhibition curve with a large enough effect; inconclusive = small, poorly fitted or top-dose-only effect; note: nearly all actives have a fitted effect of over 55% in size
Target sequence (P18054 whole entry, looked up): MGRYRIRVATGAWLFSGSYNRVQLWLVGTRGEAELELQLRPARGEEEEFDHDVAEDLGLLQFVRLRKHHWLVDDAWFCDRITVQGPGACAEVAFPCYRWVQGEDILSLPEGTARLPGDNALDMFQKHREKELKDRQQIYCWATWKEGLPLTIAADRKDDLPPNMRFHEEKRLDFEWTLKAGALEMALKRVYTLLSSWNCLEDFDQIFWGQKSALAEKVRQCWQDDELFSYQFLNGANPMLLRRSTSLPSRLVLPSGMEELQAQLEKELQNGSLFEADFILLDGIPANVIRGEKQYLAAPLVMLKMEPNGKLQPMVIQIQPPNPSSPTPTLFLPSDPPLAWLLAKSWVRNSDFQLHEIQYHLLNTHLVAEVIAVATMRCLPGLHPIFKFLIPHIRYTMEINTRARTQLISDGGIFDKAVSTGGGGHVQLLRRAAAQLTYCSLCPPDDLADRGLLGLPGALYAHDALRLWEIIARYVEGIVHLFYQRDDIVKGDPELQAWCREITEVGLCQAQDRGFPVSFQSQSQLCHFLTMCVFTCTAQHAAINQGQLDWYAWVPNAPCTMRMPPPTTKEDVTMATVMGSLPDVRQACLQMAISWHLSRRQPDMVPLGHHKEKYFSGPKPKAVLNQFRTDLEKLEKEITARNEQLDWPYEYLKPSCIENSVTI
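Hydroperoxide output read as Fe(III)-xylenol orange absorbance, 573-to-405 nm ratio, after 30 min reaction with 40 uM arachidonic acid. Enzyme: 150 nM purified human 12hLO, 15 min compound preincubation; 25 mM Hepes pH 7.0, room temperature.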
LMNA splice mod = LMNA splicing modulation; 200,000 tested, 0.01% active; Potency, µM (titrated, usually from 46.1 µM), usual class: inhibitors; HeLa LMNA splicing GFP/RFP minigene ratio, 48 h; AID 1487; active = well fitted inhibition curve with a large enough effect in the signal ratio, with a control signal flat, not every such curve was filed as active; inconclusive = small, poorly fitted or top-dose-only effect, or effect the other way, or a change in a side signal; the % refers to the signal ratio
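S3 HeLa cells stably expressing lamin A-EGFP splicing minigene plus DsRed2, 600 cells/well, 48 h compound exposure at 37C. Laser-scanning cytometry; analysed as GFP (500-530 nm)/RFP (575-640 nm) total intensity ratio; 0.5% DMSO vehicle.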
PNC assembly inh = perinucleolar compartment assembly inhibition | 140,000 tested, 3.1% active | AID 2417 | PC3M PTB-GFP, PNC prevalence imaging, 16 h; active compounds read low | activity change (PNC), negative = inhibition, % at 10 µM;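 active = readout at or below -70, meaning at least 70% loss of cells showing the perinucleolar compartment, a nuclear body marking cancer cells; inconclusive = readout between -30 and a set limit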
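Read-out is percentage of cells bearing a perinucleolar compartment, from automated 20x imaging of fixed, Hoechst-stained PC3M PTB-GFP cells. Cells were seeded 4 h, then exposed 16 h to compound (23 nl of library stock) in duplicate plates.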
Large screens that a line does not name were inactive. Unless noted, calls come from the whole dose curve; as a rule, active = well fitted inhibition curve with a large enough effect (not every such curve was filed as active); inconclusive = small, poorly fitted or top-dose-only effect, or another doubt; inactive = no such curve, though single readings can be large or run the other way.

O=C(O)CCS(=O)(=O)c1cc(Br)cc2c1N(C(=O)C1CC1)CC2	none (no result: HPGD block, ALOX12 inhib, PNC assembly inh)
c1cnc(N2CCSCC2)nc1	PNC assembly inh -91
CCSc1ccccc1C(=O)Nc1cccnc1	PNC assembly inh -100.0
O=c1c(Br)c(N2CCCC2)cnn1-c1ccccc1	none
COCCNC(=O)c1c(C)oc2nc(C)nc(N3CCOCC3)c12	none (no result: HPGD block, ALDH1A1 inh, ALOX12 inhib, PNC assembly inh)
COC(=O)N/N=C/c1cc(Cl)cc(Cl)c1OCc1ccc(F)cc1	LMNA splice mod inconclusive
CCN(CCN(C)C)C(=O)Cn1ncc2c([nH]c3ccc(C)cc32)c1=O	none (no result: HPGD block, ALDH1A1 inh, ALOX12 inhib, PNC assembly inh)
Cc1ccc(OCC(=O)Nc2cccc(C(=O)OCc3cc(=O)n4nc(C)sc4n3)c2)cc1	none (no result: HPGD block, ALDH1A1 inh, ALOX12 inhib, PNC assembly inh)
C/C(=N\NC(=O)Cc1cccn1C)c1ccc2ccccc2c1	ALDH1A1 inh inconclusive
COc1ccccc1NNC(=O)c1cccnc1Oc1ccccc1	ALDH1A1 inh 14µM (no result: HPGD block, ALOX12 inhib, LMNA splice mod, PNC assembly inh)
O=C(COC(=O)c1ccc([N+](=O)[O-])o1)Nc1nc2ccccc2s1	ALDH1A1 inh 32µM (no result: HPGD block, ALOX12 inhib, PNC assembly inh)
O=C(NC1CCCc2ccccc21)C1CCN(C(=O)c2sccc2-n2cccc2)CC1 (stereo not drawn)	ALDH1A1 inh 1µM
COCCCn1c(-c2ccco2)nc2ccccc2c1=O	ALDH1A1 inh 22µM
O=C(C1CC1)N1CCc2cc(Br)cc(S(=O)(=O)NCc3ccc4c(c3)OCO4)c21	ALDH1A1 inh 10µM, LMNA splice mod inconclusive
c1ccc(-c2nnc3sc(CN4CCc5ccccc54)cn23)cc1	HPGD block 11µM, ALDH1A1 inh inconclusive, LMNA splice mod inconclusive
CC(NC(=S)Nc1ccc(S(=O)(=O)N2CCOCC2)cc1)C1CC2CCC1C2 (stereo not drawn)	ALDH1A1 inh 20µM, ALOX12 inhib inconclusive, LMNA splice mod inconclusive
C/C(=N/NC(=O)c1cccnc1)C1=C(O)CC(C)(C)CC1=O	none (no result: HPGD block, ALOX12 inhib, LMNA splice mod, PNC assembly inh)
CCN(CC)C(C)CN1c2ccccc2Sc2ccccc21 (stereo not drawn)	HPGD block inconclusive, ALDH1A1 inh inconclusive, ALOX12 inhib 12.6µM (no result: LMNA splice mod, PNC assembly inh)
Cc1nnc(NC(=O)c2cccc(S(=O)(=O)N3CCOCC3)c2)s1	PNC assembly inh inconclusive
COC(=O)c1ccc(NC(=O)Cn2ccn3nc(-c4ccc(OC)cc4)cc3c2=O)cc1	none (no result: HPGD block, ALDH1A1 inh, ALOX12 inhib, PNC assembly inh)
Cc1cc(C)n(-c2cc(N3CCN(C(=O)c4cccc(Br)c4)CC3)ccc2[N+](=O)[O-])n1	ALDH1A1 inh 14µM
COc1ccccc1Nc1nc(N)nc(CN2CCC(C)CC2)n1	LMNA splice mod inconclusive (no result: HPGD block, ALOX12 inhib, PNC assembly inh)
C=CCOC(=O)N[C@@H](Cc1ccccc1)/C(C(=O)OC)=C(\C)NCc1ccccc1	ALDH1A1 inh inconclusive (no result: ALOX12 inhib, LMNA splice mod, PNC assembly inh)
CCN(CC)CCOC(=O)c1ccc(NC(=O)c2cc3cccc(OC)c3oc2=O)cc1	none (no result: HPGD block, ALDH1A1 inh, ALOX12 inhib, PNC assembly inh)
O=C(c1noc2c1CCCCC2)N1CCN(c2cccc(C(F)(F)F)c2)CC1	none (no result: HPGD block, ALDH1A1 inh, ALOX12 inhib, PNC assembly inh)
O=C(O)[C@@H]1CCCN[C@H]1C(=O)O	none (no result: HPGD block, ALDH1A1 inh, LMNA splice mod, PNC assembly inh)
O=S(=O)(c1ccc(NC(=S)Nc2ccccc2)cc1)N1CCOCC1	ALDH1A1 inh 20µM
N#Cc1cc([N+](=O)[O-])c(-n2nnc3ccccc32)c([N+](=O)[O-])c1	HPGD block 28µM
COc1ccc(-c2nc(S(=O)(=O)c3ccccc3)c(N3CCOCC3)o2)cc1	ALDH1A1 inh 22µM
N#C/C(=C\c1cccc(NC(=O)c2ccccc2Cl)c1)C(=O)NCCc1ccccc1	HPGD block inconclusive, ALDH1A1 inh 25.1µM, LMNA splice mod inconclusive
OB(O)c1ccc(Br)cc1	none (no result: LMNA splice mod, PNC assembly inh)
Nc1ccccc1Sc1nc2ccccc2[nH]1	ALDH1A1 inh 12.6µM, LMNA splice mod inconclusive (no result: HPGD block, ALOX12 inhib, PNC assembly inh)
CN(C)Cc1ccccc1-c1cncnc1NCc1cccs1	none (no result: PNC assembly inh)
CC(=O)c1ccc(C2C=CC(Oc3ccc(F)cc3C)C(CO)O2)cc1 (stereo not drawn)	none (no result: HPGD block, ALOX12 inhib, LMNA splice mod, PNC assembly inh)
Cc1c(N=C2NC(=O)/C(=C/c3cccc([N+](=O)[O-])c3)S2)c(=O)n(-c2ccccc2)n1C	HPGD block 2.5µM
Cc1cc2c(cc(C(=O)OCC(=O)NCc3cccs3)n2C(C)C)o1	ALDH1A1 inh 19µM
Cc1cccc(CN2CCN(C(=O)CCl)CC2)c1	ALDH1A1 inh 0.316µM, LMNA splice mod inconclusive (no result: HPGD block)
